Laboratory results published in PubChem BioAssay (Tox21).
Records with an inconclusive call do not appear. Where a call stands in place of a potency, no number is given. The source made the active and inactive calls. Calls come from the whole dose curve; as a rule, active = well fitted activation curve with a large enough effect in the signal ratio in the repeat runs (not every such curve was filed as active); inconclusive = weak or mixed curves, or effect the other way; inactive = no such curve, though single readings can be large or run the other way; the % refers to the signal ratio.

Assay: qHTS assay for small molecule agonists of the antioxidant response element (ARE) signaling pathway (AID 743202)
Conditions: HepG2 ARE-bla reporter, beta-lactamase FRET, 16 h; series mostly up to 73.3 µM
Description: U.S. Tox21 Program National Center for Advancing Translational Sciences [NCATS] NIH Chemical Genomics Center [NCGC] U.S. Environmental Protection Agency [EPA] National Institutes of Environmental Health Sciences [NIEHS] National Toxicology Program [NTP] U.S. Food and Drug Administration [FDA] Tox21 Assay Overview: Oxidative stress has been implicated in the pathogenesis of a variety of diseases ranging from cancer to neurodegeneration. The antioxidant response element (ARE) signaling pathway plays an important role in the amelioration of oxidative stress. The CellSensor ARE-bla HepG2 cell line (Invitrogen) can be used for analyzing the Nrf2/antioxidant response signaling pathway. Nrf2 (NF-E2-related factor 2) and Nrf1 are transcription factors that bind to AREs and activate these genes. The CellSensor ARE-bla Hep G2 cell line contains a beta-lactamase reporter gene under control of the Antioxidant Response Element (ARE) stably integrated into HepG2 cells. The activation of the report gene under culture conditions can be detected by fluorescence intensity. This cell line has been used to screen the Tox21 10K compound library to identify agonists that induce oxidative stress.
Tox21 Assay Protocol Summary: The ARE-bla cells were dispensed at 2,000 cells/5 ul/well in 1536-well black wall/clear bottom plates using a Multidrop dispenser. After the assay plates were incubated at a 37 C/5% CO2 incubator for 5 hours, 23 nL of compounds dissolved in DMSO, positive controls or DMSO only was transferred to the assay plate by a pin tool. The plates were incubated at 37 C for 16 hours. After 1 uL of LiveBLAzer B/G FRET substrate was added using a Flying Reagent Dispenser, the plates were incubated at room temperature for 2 hours, and fluorescence intensity was measured by an Envision plate reader.
Potency is the fitted concentration of half-maximal effect.

Row | Compound | Potency
1 | CCCCCCCN | inactive
2 | CCCn1cnc2c1c(=O)n(CCCCC(C)=O)c(=O)n2C | inactive
3 | Nc1cc(C(=O)O)c(O)c(S(=O)(=O)O)c1 | inactive
4 | C[N+]1(CC2COC(c3ccccc3)(C3CCCCC3)O2)CCCCC1 (stereo not given) | inactive
5 | CCCCCCCCO[C@@H]1O[C@H](CO)[C@@H](O)[C@H](O)[C@H]1O | inactive
6 | CC(C)Cc1ccc(C(C)C(=O)OCc2ccccn2)cc1 (stereo not given) | inactive
7 | CCN(CC)CCNC(=O)c1cc(Br)c(N)cc1OC | inactive
8 | CN(C)c1ccc(C(c2ccccc2)c2ccc(N(C)C)cc2)cc1 | inactive
9 | CCCCC(CC)COC(=O)COc1ccc(Cl)cc1Cl (stereo not given) | inactive
10 | C=CC(=O)OCCOc1ccccc1 | inactive
11 | Nc1ccc(S(=O)(=O)Nc2ccccc2)cc1 | inactive
12 | CC(=O)NO | inactive
13 | S=C([S-])NCCNC(=S)[S-].[Mn+2] | 6.86 µM (active)
14 | CN(C)CCN(Cc1ccc(Cl)cc1)c1ccccn1 | inactive
15 | COS(=O)(=O)C(F)(F)F | inactive
16 | COC(C)(C)CCO | inactive
17 | CN(C)c1ccc(CCO)cc1 | inactive
18 | CCC(CC)Nc1ccc(C)c(C)c1 | inactive
19 | O=C(OCCc1ccccc1)c1ccccc1 | inactive
20 | CCCCCCCC#N | inactive

Row | Compound | Potency
21 | CCn1cc(C(=O)O)c(=O)c2cnc(N3CCNCC3)nc21 | inactive
22 | CC(=O)c1ccc2c(c1)N(CCCN1CCC(CCO)CC1)c1ccccc1S2 | inactive
23 | COc1cc(Cl)ccc1Oc1ccc(Cl)cc1Cl | inactive
24 | COC(C)OC | inactive
25 | C=CCOC(=O)CCC1CCCCC1 | inactive
26 | COc1cc(C(=O)OCCCN2CCCN(CCCOC(=O)c3cc(OC)c(OC)c(OC)c3)CC2)cc(OC)c1OC | 11.9 µM (active)
27 | CCC(C)O (stereo not given) | inactive
28 | C#CCN(C)CCCOc1ccc(Cl)cc1Cl | 15 µM (active)
29 | CO[C@@H]1[C@H](OC(=O)/C=C/C=C/C=C/C=C/C(=O)O)CC[C@]2(CO2)[C@H]1[C@@]1(C)O[C@@H]1CC=C(C)C | 24.3 µM (active)
30 | O=C(O)c1ccccc1Cl | inactive
31 | CN(C)C(=O)NC1(c2ccccc2)CCN(CC[C@@]2(c3ccc(F)c(F)c3)CN(C(=O)c3ccccc3)CCO2)CC1 | inactive
32 | C=C(C)C(=O)OCCOCC | inactive
33 | CCOc1ccc(O)cc1 | 61.1 µM (active)
34 | O=C1CCC(=O)O1 | inactive
35 | Nc1c(CC(=O)O)cccc1C(=O)c1ccc(Br)cc1 | inactive
36 | Cc1ccc(C(C)OC(=O)C2(C)CCC(C(=O)O)C2(C)C)cc1 (stereo not given) | inactive
37 | C=C1C(=C/C=C2\CCC[C@]3(C)[C@@H]([C@H](C)/C=C/[C@@H](O)C4CC4)CC[C@@H]23)C[C@@H](O)C[C@@H]1O | 2.66 µM (active)
38 | CCCCCCCCCCCc1ccccc1 | inactive
39 | O=C(O)c1ccco1 | inactive
40 | Cc1cc(C(=O)O)ccc1[N+](=O)[O-] | inactive
